Source: PubChem BioAssay (several laboratories)
Only a selection was taken, and hits are over-represented in it overall.
GluA2 TARP mod = GluA2-stargazin AMPA receptor complex modulation; HEK293 GluA2+stargazin, membrane potential dye (FDSS), glutamate EC50; hits were called plate by plate, in both directions; calls only at 30 µM; 40,000 compounds, 3.5% hits;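 active means any of four per-well response measures lying three or more SD from its plate-wide compound average, in either direction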
Target sequence (O88602 whole entry, looked up): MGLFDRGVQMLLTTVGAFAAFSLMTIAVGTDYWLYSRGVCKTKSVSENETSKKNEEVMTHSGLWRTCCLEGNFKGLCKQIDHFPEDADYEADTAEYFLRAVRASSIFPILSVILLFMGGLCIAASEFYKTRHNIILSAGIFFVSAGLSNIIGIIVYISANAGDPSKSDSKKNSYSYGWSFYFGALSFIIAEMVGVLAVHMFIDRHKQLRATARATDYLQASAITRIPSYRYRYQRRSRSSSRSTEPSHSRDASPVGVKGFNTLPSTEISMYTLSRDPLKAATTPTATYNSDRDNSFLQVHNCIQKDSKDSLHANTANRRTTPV
Target sequence (P19491 whole entry, looked up): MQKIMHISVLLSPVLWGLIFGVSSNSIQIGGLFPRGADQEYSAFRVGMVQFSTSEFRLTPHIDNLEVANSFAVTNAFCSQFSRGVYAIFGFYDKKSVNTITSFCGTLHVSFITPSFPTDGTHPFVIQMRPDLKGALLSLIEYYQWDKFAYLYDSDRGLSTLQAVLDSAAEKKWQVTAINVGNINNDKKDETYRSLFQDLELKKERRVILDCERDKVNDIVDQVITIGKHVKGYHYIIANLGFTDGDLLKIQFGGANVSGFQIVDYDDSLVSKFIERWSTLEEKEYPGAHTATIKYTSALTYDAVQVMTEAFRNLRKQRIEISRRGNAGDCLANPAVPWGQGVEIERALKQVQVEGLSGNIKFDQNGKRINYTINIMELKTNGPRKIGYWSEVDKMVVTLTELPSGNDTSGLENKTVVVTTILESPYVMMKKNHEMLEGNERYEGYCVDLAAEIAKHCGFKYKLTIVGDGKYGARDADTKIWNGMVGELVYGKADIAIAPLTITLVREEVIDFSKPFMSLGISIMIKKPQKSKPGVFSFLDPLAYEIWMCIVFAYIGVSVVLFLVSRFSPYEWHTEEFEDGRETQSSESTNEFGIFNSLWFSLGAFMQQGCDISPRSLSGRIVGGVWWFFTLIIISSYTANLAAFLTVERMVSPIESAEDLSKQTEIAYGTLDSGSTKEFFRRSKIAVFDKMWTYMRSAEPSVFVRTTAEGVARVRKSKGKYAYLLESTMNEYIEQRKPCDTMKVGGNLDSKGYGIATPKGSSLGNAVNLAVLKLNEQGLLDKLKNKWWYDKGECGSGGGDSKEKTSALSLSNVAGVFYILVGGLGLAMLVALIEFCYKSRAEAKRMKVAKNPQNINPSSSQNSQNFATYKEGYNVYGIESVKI
GIRK2 act = Activates human GIRK2-containing potassium channels | P48051 | HEK293 GIRK2/NPY4 cells, thallium flux fluorescence | activation (% efficacy), % for hits at 75 µM | 34,000 tested, under 10 active | AID 1259324;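 active means primary screen hit, no activity in plain HEK293 cells, and in GIRK2-only cells above 5% efficacy rising with concentration; inactive means the rest, including fluorescent compounds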;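 further: efficacy is normalized control-subtracted fluorescence 15 s after thallium addition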
* = called active by the depositor; i = inactive; . = no result shown; + = active, no number.

SMILES | GluA2 TARP mod | GIRK2 act
COC1CCN(S(=O)(=O)c2cc(F)cc(F)c2)CC1 | i | i
Cn1c(=O)c2c(nc(N3CCOCC3)n2CCSc2ncccn2)n(C)c1=O | + | .
COCCNC(=O)C(=O)NCC1CCN(C(=O)Oc2ccccc2)CC1 | i | i
CC(C)n1nccc1-c1nnc(NC(=O)c2ccc(Cl)cc2Cl)o1 | i | i
COc1cccc(CNC(=O)C(=O)Nc2ccc3c(c2)N(C(=O)C(C)C)CCC3)c1 | + | i
CC(C)(C)n1nc2c(c1-n1cccc1)CN(C(=O)c1cccs1)C2 | i | i
O=C(CN1CCC(c2nnc(C3CC3)o2)CC1)NCCc1ccccc1 | + | i
CC1=C(C(=O)Nc2cccc(C(F)(F)F)c2)C(c2ccc(C)cc2)C2=C(CCCC2=O)N1 (stereo not drawn) | + | .
C=CCN1CC(c2nc3ccccc3n2Cc2ccc(C(C)(C)C)cc2)CC1=O (stereo not drawn) | i | .
Cc1ccc(NCCNC(=O)c2ccccc2Cl)nn1 | i | i
O=C(Nc1ccc(N2CCCCS2(=O)=O)cc1)c1ccc(Cl)c([N+](=O)[O-])c1 | i | .
NC(CN1CCOCC1)c1ccccc1 (stereo not drawn) | i | i
CCOC(=O)N1CCN(C(=O)CSc2ccnc3c2c(=O)n(C)c(=O)n3C)CC1 | + | .
CCN(CC)S(=O)(=O)c1ccc(C(=O)Nc2cc(-c3cccs3)nn2CCO)cc1 | + | i
COc1ccc(OC)c2sc(N(CCN3CCOCC3)C(=O)c3ccn(C)n3)nc12 | i | i
CCCNC(=O)CCCCn1c(=O)c2ccccc2n(CC(=O)Nc2ccccc2Cl)c1=O | + | i
NC(=O)c1ccc(NC(=O)CC2=NS(=O)(=O)c3ccccc3N2)cc1 | i | i
CC(=O)Nc1ccc(C2=NN(C(=O)c3ccco3)C(c3ccco3)C2)cc1 (stereo not drawn) | i | i
CCS(=O)(=O)c1ccc(C(=O)Nc2sc(C(=O)OC)c(C)c2C#N)cc1 | + | i
O=C(c1cc2ccccc2o1)N(C(=O)N1CCCCC1)c1ccc(Cl)cc1 | i | .
CC(C)N(CC#CCNS(=O)(=O)c1cc(F)ccc1F)C(C)C | i | .
COCCCN1COc2ccc3c(C)c(-c4ccc(OC)cc4)c(=O)oc3c2C1 | i | i
CCc1nn2c(C)cc(C)nc2c1-c1ccccc1 | i | i
CCCCOc1ccc(C(=O)Nc2nnc(-c3ccc(OC)c(OC)c3)o2)cc1 | i | i
COc1ccc(S(=O)(=O)NCC(O)c2ccsc2)c(C)c1 (stereo not drawn) | i | i
SMILES | GluA2 TARP mod | GIRK2 act
NS(=O)(=O)c1ccc(CNC(=O)C2CN(c3nc4c(C(F)(F)F)cccc4s3)C2)cc1 | i | i
COc1cc(/C=C2/SC(=S)N(c3ccc(C)c(C)c3)C2=O)ccc1O | i | .
O=C(NCc1cccc2ccccc12)N(Cc1ccccn1)Cc1ccco1 | . | i
O=C(c1cc2ccccc2o1)N1CCC(CNS(=O)(=O)c2ccc3c(c2)OCCO3)CC1 | i | i
Cc1nc(NCCNC(=O)Nc2ccc(Cl)c(C(F)(F)F)c2)cc(-n2cccn2)n1 | + | i
CN(C)CCN(C(=O)CCCS(=O)(=O)c1ccc(F)cc1)c1nc2ccc([N+](=O)[O-])cc2s1 | + | .
O=C(COc1ccccc1C1CC(c2ccccc2)=NN1C(=O)c1ccccc1)N1CCOCC1 (stereo not drawn) | + | .
COc1cc2cc(CNc3ccccc3)c(=O)n(CC(=O)Nc3ccc(C)c(Cl)c3)c2cc1OC | i | .
COCCn1nnn(-c2ccc(NC(=O)Nc3ccc4c(c3)OCO4)cc2)c1=O | i | i
O=C(CSc1ccc(F)cc1)N1CCN(CCn2ccnc2)CC1 | . | i
O=C(CSc1nccn2nc(-c3ccccc3)cc12)Nc1ccccc1C(F)(F)F | i | i
Cc1cc(C)c(NC2=C/C(=N/S(=O)(=O)c3cccs3)c3ccccc3C2=O)c(C)c1 | + | .
O=C(Nc1ccc(Cl)cc1)N(CCCO)CC(O)Cn1c2ccccc2c2ccccc21 (stereo not drawn) | + | i
CCCCn1c(SCc2nc(-c3ccc(Cl)cc3)no2)nc2ccsc2c1=O | + | i
CNC(=O)Cc1csc(NC(=O)c2csc(Nc3cccc(Cl)c3)n2)n1 | . | i
COC(=O)Cn1c(=O)c2c(nc3n(-c4cccc(C)c4)c(-c4ccccc4)cn23)n(C)c1=O | i | .
Cc1c(C)n2c3c(=O)n(CC(N)=O)c(=O)n(C)c3nc2n1CCCn1ccnc1 | + | i
Cn1cccc1C(CNS(=O)(=O)c1cccc(Cl)c1)N1CCOCC1 (stereo not drawn) | i | i
CC(=O)N1N=C(c2cccc(NS(C)(=O)=O)c2)CC1c1ccc(Cl)o1 (stereo not drawn) | i | .
CN(C)CCNC(=O)C(=O)NCCC(O)c1ccco1 (stereo not drawn) | i | i
O=C(/C=C/c1ccccc1Cl)Nc1ccc2c(c1)C(=O)N1CCCCC1CCO2 (stereo not drawn) | i | i
O=C(Nc1cccc(-c2cnc3n2CCC3)c1)c1cc(-c2ccco2)on1 | + | i
Cc1cc(C)c2c(=O)[nH]c(SCC(N)=O)nc2n1 | + | .
O=C(NCc1cccs1)NCC(O)(c1cccs1)C1CC1 (stereo not drawn) | i | i
O=C(NCc1ccc(Cl)cc1)NCC1CCN(C(=O)Nc2ccc(F)cc2)CC1 | i | .
SMILES | GluA2 TARP mod | GIRK2 act
CC(O)(CNC(=O)Nc1ccc(Cl)c(Cl)c1)c1ccc2c(c1)OCO2 (stereo not drawn) | + | i
Cc1cc(C)c2c(n1)nn1c(NCCC3=CCCCC3)cc(C)nc21 | i | i
O=C(NCC1CCN(Cc2ccccc2)CC1)C(=O)Nc1ccc2c(c1)OCCO2 | i | i
Cc1ccc(Cn2cc(C(=O)Nc3ccc(F)cc3F)ccc2=O)cc1 | i | i
Cc1cc(NC(=O)/C=C/c2ccccc2)on1 | . | i
CS(=O)(=O)c1ccc(CC(=O)Nc2ccccc2Oc2ccccc2)cc1 | + | .
COc1ccc(/C=C2\SC(=S)N(c3cccc(C)c3C)C2=O)cc1OC | i | .
CCc1ccccc1-n1c(C)c(C)n2c3c(=O)n(CC(=O)OC)c(=O)n(C)c3nc12 | i | .
COc1ccc(S(=O)(=O)N2CCN(c3ccc(Nc4cccc(C)n4)nn3)CC2)cc1Cl | + | i
CC(C)(C)c1cc(NC(=O)CSCc2ccccc2)n(CCO)n1 | + | i
NC(=O)c1ccc(NC(=O)CN2C(=O)c3ccccc3S2(=O)=O)cc1 | i | i
Cc1nnsc1C(=O)Nc1ccc2c(c1)N(C(=O)c1ccco1)CC2 | + | i
Cc1ccc(C)c(NC(=O)Cn2c(=O)c(CNc3ccccc3)cc3cc4c(cc32)OCCO4)c1 | + | i
N#Cc1nc(-c2ccc(S(=O)(=O)N3CCCCCC3)cc2)oc1NCCN1CCOCC1 | i | i
CN1CCN(c2nnnc3c2cnn3-c2ccccc2)CC1 | i | i
CC(C)NC(=O)CSc1nnc(N2CCN(c3ccc(F)cc3)CC2)s1 | + | i
O=C(Nc1nc(-c2cccnc2)cs1)C1CCN(S(=O)(=O)c2cccs2)CC1 | i | .
COc1ccccc1C1(CNC(=O)Nc2ccccc2F)CCOCC1 | i | i
